# Measured values reported in PubChem BioAssay (EPA / NIEHS).
# Results filed as inconclusive are left out. A structure can be active in one record and inactive in another. Calls of active or inactive are those of the source. Rule for the calls, unless noted: active = hit-call score of the fitted dose curve at least 0.9, where 1 is the maximum; inactive = score below 0.9.
# Assays:
# [1] = biological target: human CYP2A6, CYP2A6 (gene 1548) (UniProt P11509); assay: NVS_ADME_hCYP2A6: NovaScreen (NVS) CYP450-related Enzyme Activity (ADME) Assay for human CYP2A6 (AID 2283099; active = hit-call score of the fitted dose curve at least 0.9, where 1 is the maximum)
# Method in brief: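 Cell-free fluorescence readout of recombinant human CYP2A6 expressed in insect cells, read 0.5 h after dosing; loss of signal versus acetonitrile negative control. Primary screen in duplicate at 10 uM; actives re-run in concentration-response up to 20 uM.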
# [2] = biological target: human CYP1A1, CYP1A1 (gene 1543) (UniProt P04798); assay: NVS_ADME_hCYP1A1: NovaScreen (NVS) CYP450-related Enzyme Activity (ADME) Assay for human CYP1A1 (AID 2283100; active = hit-call score of the fitted dose curve at least 0.9, where 1 is the maximum)
# Method in brief: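 Cell-free fluorescence assay of recombinant human CYP1A1 activity with a specific substrate, read 1 h after dosing. Compounds were screened in duplicate at 10 uM, then hits tested in concentration-response up to 20 uM; acetonitrile served as baseline.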
# [3] = read-out: Monocyte Chemoattractant Protein-1 (MCP1), CCL2 (gene 6347); assay: BSK_SAg_MCP1: BioMAP Diversity Plus: SAg Assay for Monocyte Chemoattractant Protein-1 (MCP1) Biomarker Activity (AID 2283090); conditions: primary human HUVEC with PBMC; actives raise or lower the signal
# Method in brief: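 MCP-1 levels in the endothelial–PBMC SAg co-culture were quantified by ELISA at 24 h post-dosing; both increases and decreases versus DMSO scored. Cytotoxicity monitored by SRB total protein in parallel cultures.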
# [4] = read-out: E-selectin (Homo sapiens) (UniProt P16581); assay: BSK_SAg_Eselectin: BioMAP Diversity Plus: SAg Assay for Eselectin Biomarker Activity (AID 2283091); conditions: primary human HUVEC with PBMC; actives raise or lower the signal
# Method in brief: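 HUVEC co-cultured with PBMC, compound dosed then read at 24 h; E-selectin measured by ELISA. Activity fitted bidirectionally against DMSO as negative control and baseline.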
# [5] = read-out: Monokine induced gamma interferon (MIG), CXCL9 (gene 4283); assay: BSK_SAg_MIG: BioMAP Diversity Plus: SAg Assay for Monokine induced gamma interferon (MIG) Biomarker Activity (AID 2283092); conditions: primary human HUVEC with PBMC; actives raise or lower the signal
# Method in brief: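 Values reflect bidirectional fitting of ELISA-measured MIG against DMSO vehicle, taken 24 h after dosing of a co-culture of human umbilical vein endothelial cells and peripheral blood mononuclear cells.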
# [6] = BSK_SAg_PBMCCytotoxicity: PBMC Cytotoxicity Assessment in the BioMAP Diversity Plus: SAg Assay (AID 2283093); conditions: primary human HUVEC with PBMC;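 note: PBMC viability measured as Alamar Blue reduction fluorescence at 546/580 nm; fitted both ways against DMSO so a hit may be loss or gain of signal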;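 for AC50: PBMC superantigen activated with SEB plus TSST-1 one hour after compound addition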
# Method in brief: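 Human umbilical vein endothelial cells co-cultured with PBMC; PBMC (75,000/well) pre-treated with compound 1 h, then activated with SEB and TSST-1 (20 ng/mL final each) for 90 h. Alamar Blue added 6 h, fluorescence 546/580 nm; bidirectional fit versus DMSO.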
# [7] = read-out: Interleukin-8 (IL8), CXCL8 (gene 3576); assay: BSK_SAg_IL8: BioMAP Diversity Plus: SAg Assay for Interleukin-8 (IL8) Biomarker Activity (AID 2283094); conditions: primary human HUVEC with PBMC; actives raise or lower the signal
# Method in brief: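 In this co-culture of human umbilical vein endothelium with peripheral blood mononuclear cells, IL-8 is assayed by ELISA at 24 h. DMSO serves as baseline for bidirectional curve fitting.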
# [8] = BSK_SAg_Proliferation: Cell Proliferation Assessment in the BioMAP Diversity Plus: SAg Assay (AID 2283095); conditions: primary human HUVEC with PBMC;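 note: relative cell number as total protein by SRB absorbance in sub-confluent culture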
# Method in brief: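 Readout is SRB-stained protein (560 nm) in a primary human HUVEC and PBMC co-culture; sub-confluent cultures are read at 96 h. Activity is fitted bidirectionally using DMSO as baseline.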
# [9] = BSK_SAg_SRB: Viability Assessment in the BioMAP Diversity Plus: SAg Assay (AID 2283096); conditions: primary human HUVEC with PBMC;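 note: cells read one day after compound addition; hits may be either gain or loss of signal compared with DMSO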
# Method in brief: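 Endothelial/PBMC primary human co-culture; compound 24 h; fix 10% TCA, stain 0.1% SRB, A560; protein content as cytotoxicity proxy; bidirectional curve fit, DMSO = baseline.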
# [10] = biological target: human CYP19A1, CYP19A1 (gene 1588) (UniProt P11511); assay: NVS_ADME_hCYP19A1: NovaScreen (NVS) CYP450-related Enzyme Activity (ADME) Assay for human CYP19A1 (AID 2283098; active = hit-call score of the fitted dose curve at least 0.9, where 1 is the maximum;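 for AC50: potency for inhibitors seen as loss of fluorescent enzyme signal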)
# Method in brief: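 Cell-free enzyme assay with recombinant protein and a specific fluorogenic substrate, read by fluorescence intensity 0.5 h after dosing. Primary screen ran in duplicate at 10 uM; actives were retested in concentration series. Loss of signal versus acetonitrile baseline.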
# Chain of human CYP2A6, CYP2A6 (gene 1548) (P11509 whole entry, looked up): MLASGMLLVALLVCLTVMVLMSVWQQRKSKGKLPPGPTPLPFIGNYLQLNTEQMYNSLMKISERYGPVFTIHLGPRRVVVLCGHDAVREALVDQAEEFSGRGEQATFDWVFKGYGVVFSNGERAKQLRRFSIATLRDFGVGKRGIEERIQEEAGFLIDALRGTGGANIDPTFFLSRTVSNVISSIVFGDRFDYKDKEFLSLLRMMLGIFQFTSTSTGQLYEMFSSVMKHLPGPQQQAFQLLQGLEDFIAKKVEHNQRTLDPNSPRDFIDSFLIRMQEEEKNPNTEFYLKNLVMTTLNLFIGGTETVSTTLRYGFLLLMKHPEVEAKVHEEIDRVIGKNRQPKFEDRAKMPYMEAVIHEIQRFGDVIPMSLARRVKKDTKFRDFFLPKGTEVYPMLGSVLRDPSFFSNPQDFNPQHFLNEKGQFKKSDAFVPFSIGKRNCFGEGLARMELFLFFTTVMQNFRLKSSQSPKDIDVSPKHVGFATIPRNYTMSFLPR
# Chain of human CYP19A1, CYP19A1 (gene 1588) (P11511 whole entry, looked up): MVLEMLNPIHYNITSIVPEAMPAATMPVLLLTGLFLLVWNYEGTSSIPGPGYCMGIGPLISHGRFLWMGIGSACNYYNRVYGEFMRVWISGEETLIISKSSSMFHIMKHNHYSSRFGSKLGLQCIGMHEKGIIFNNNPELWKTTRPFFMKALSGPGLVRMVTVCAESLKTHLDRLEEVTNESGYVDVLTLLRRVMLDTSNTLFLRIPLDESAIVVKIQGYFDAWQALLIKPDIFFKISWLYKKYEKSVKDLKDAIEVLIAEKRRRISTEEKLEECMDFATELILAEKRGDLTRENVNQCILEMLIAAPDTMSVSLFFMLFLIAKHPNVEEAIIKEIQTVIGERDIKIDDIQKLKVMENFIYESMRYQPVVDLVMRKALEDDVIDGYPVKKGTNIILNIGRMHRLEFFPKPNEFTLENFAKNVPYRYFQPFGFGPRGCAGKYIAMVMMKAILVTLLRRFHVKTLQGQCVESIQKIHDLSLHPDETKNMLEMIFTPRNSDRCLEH
# Chain of E-selectin (Homo sapiens) (P16581 whole entry, looked up): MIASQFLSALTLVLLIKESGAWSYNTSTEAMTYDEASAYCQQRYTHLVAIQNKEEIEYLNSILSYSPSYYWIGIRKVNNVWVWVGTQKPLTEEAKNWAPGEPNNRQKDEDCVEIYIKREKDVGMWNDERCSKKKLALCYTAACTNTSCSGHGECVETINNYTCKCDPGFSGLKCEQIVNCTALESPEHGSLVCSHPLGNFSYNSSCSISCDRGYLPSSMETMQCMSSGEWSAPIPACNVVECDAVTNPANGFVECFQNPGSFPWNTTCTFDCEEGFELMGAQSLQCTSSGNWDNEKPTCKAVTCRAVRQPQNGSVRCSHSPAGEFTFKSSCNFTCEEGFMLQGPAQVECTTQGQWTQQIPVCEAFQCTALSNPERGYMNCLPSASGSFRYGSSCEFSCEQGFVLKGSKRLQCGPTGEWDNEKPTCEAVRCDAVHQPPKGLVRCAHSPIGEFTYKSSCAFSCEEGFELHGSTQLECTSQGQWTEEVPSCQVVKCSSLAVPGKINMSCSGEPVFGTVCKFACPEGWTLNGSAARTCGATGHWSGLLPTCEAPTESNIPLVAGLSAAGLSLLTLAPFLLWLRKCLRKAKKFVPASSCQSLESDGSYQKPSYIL
# Chain of human CYP1A1, CYP1A1 (gene 1543) (P04798 whole entry, looked up): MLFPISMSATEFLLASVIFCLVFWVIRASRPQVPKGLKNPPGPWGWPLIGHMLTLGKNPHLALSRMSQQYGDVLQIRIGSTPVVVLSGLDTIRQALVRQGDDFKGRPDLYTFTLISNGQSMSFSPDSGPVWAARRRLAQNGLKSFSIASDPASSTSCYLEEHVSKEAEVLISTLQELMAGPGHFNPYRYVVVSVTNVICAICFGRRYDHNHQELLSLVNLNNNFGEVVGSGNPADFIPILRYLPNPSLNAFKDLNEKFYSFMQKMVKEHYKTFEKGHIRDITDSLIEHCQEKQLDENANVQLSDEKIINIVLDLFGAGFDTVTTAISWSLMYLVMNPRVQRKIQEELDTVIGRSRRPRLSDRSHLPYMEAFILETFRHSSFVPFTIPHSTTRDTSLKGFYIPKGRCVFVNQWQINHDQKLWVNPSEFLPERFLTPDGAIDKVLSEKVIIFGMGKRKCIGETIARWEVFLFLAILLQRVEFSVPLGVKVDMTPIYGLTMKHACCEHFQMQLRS
smiles,measurement,setting,value
CC(C)(C)C(O)C(Oc1ccc(Cl)cc1)n1cncn1 (configuration not stated),outcome,[1],inactive
same,AC50,[2],7.11 µM (active)
same,outcome,[2],inactive
C[C@H]1[C@H](c2ccc(Cl)cc2)SC(=O)N1C(=O)NC1CCCCC1,AC50,[3],27 µM (active)
same,AC50,[4],15.2 µM (active)
same,outcome,[5],inactive
same,outcome,[6],inactive
same,AC50,[7],13.6 µM (active)
same,AC50,[8],18.1 µM (active)
same,AC50,[9],9.32 µM (active)
COP(=O)(OC)OC=C(Cl)Cl,AC50,[3],17.5 µM (active)
same,AC50,[4],28.9 µM (active)
same,outcome,[5],inactive
same,outcome,[6],inactive
same,outcome,[7],inactive
same,AC50,[8],20 µM (active)
same,outcome,[9],inactive
same,outcome,[10],inactive
CN1CSC(=S)N(C)C1,AC50,[3],15 µM (active)
same,AC50,[4],19.8 µM (active)
same,AC50,[5],31.6 µM (active)
same,AC50,[6],14.4 µM (active)
same,AC50,[7],20.2 µM (active)
same,AC50,[8],5.99 µM (active)
same,outcome,[9],inactive
same,outcome,[1],inactive
COP(=S)(OC)Oc1ccc([N+](=O)[O-])cc1,AC50,[3],14.5 µM (active)
same,AC50,[4],30.9 µM (active)
same,outcome,[5],inactive
same,AC50,[6],11.5 µM (active)
same,AC50,[7],20 µM (active)
same,AC50,[8],21.9 µM (active)
same,AC50,[9],21.7 µM (active)
same,outcome,[10],inactive
same,AC50,[1],2.85 µM (active)
same,AC50,[2],6.61 µM (active)
CC(C)N(C(=O)COc1nnc(C(F)(F)F)s1)c1ccc(F)cc1,outcome,[3],inactive
same,outcome,[4],inactive
same,outcome,[5],inactive
same,outcome,[6],inactive
same,outcome,[7],inactive
same,AC50,[8],15.8 µM (active)
same,outcome,[9],inactive
O=C(Nc1ccccc1)Nc1cnns1,outcome,[3],inactive
same,outcome,[4],inactive
same,outcome,[5],inactive
same,outcome,[6],inactive
same,outcome,[7],inactive
same,outcome,[8],inactive
same,outcome,[9],inactive
same,AC50,[1],5.8 µM (active)
O=C(O)CCCOc1ccc(Cl)cc1Cl,outcome,[3],inactive
same,outcome,[4],inactive
same,outcome,[5],inactive
same,outcome,[6],inactive
same,outcome,[7],inactive
same,outcome,[8],inactive
same,outcome,[9],inactive
same,outcome,[10],inactive
CCOC1Oc2ccc(OS(C)(=O)=O)cc2C1(C)C (configuration not stated),outcome,[3],inactive
same,AC50,[4],23.5 µM (active)
same,outcome,[5],inactive
same,AC50,[6],25.9 µM (active)
same,AC50,[7],10.1 µM (active)
same,outcome,[8],inactive
same,outcome,[9],inactive
CCOCN(C(=O)CCl)c1c(C)cccc1CC,AC50,[3],36 µM (active)
same,AC50,[4],17.1 µM (active)
same,outcome,[5],inactive
same,outcome,[6],inactive
same,outcome,[7],inactive
same,AC50,[8],27.1 µM (active)
same,AC50,[9],15.9 µM (active)
CC1(C)C(C=C(Cl)Cl)C1C(=O)OC(C#N)c1ccc(F)c(Oc2ccccc2)c1 (configuration not stated),AC50,[3],7.41 µM (active)
same,outcome,[4],inactive
same,outcome,[5],inactive
same,outcome,[6],inactive
same,outcome,[7],inactive
same,AC50,[8],29.9 µM (active)
same,AC50,[9],14.2 µM (active)
same,outcome,[10],inactive
CNC(=O)/C=C(\C)OP(=O)(OC)OC,outcome,[3],inactive
same,outcome,[4],inactive
same,outcome,[5],inactive
same,outcome,[6],inactive
same,outcome,[7],inactive
same,outcome,[8],inactive
same,outcome,[9],inactive
CCCN(CCOc1c(Cl)cc(Cl)cc1Cl)C(=O)n1ccnc1,AC50,[3],29.6 µM (active)
same,AC50,[4],20.6 µM (active)
same,AC50,[5],32.5 µM (active)
same,AC50,[6],20 µM (active)
same,AC50,[7],15.5 µM (active)
same,AC50,[8],30.4 µM (active)
same,outcome,[9],inactive
same,AC50,[10],0.784 µM (active)
same,AC50,[2],0.453 µM (active)
COc1nn(CSP(=S)(OC)OC)c(=O)s1,outcome,[3],inactive
same,outcome,[4],inactive
same,outcome,[5],inactive
same,outcome,[6],inactive
same,outcome,[7],inactive
same,outcome,[8],inactive
same,outcome,[9],inactive
same,AC50,[10],1.23 µM (active)
same,AC50,[1],6.42 µM (active)
same,AC50,[2],5.47 µM (active)
